LDHA inh = LDHA (human) enzyme inhibition; actives 0.15% (n = 480,000); purified LDHA, NADH/diaphorase-resazurin fluorescence; stronger effect = lower value; P00338; activity change, % (values are at about 110 or 230 µM); in the data active = activity change below about -30%; inconclusive = mostly about -25% to -30%;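 also: plate controls were DMSO wells for no effect and wells without enzyme for full effect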
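Human LDH5 at 2 nM final in Tris HCl pH 7.4 with 0.06 mM NADH and 0.2 mM pyruvate, reacted 5 minutes at room temperature. Remaining NADH coupled via diaphorase/resazurin; resorufin fluorescence read at 0 and 20 minutes, normalized to enzyme-free and DMSO wells.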
GLP-1R agonist = activates the human GLP-1 receptor | actives 0.007% (n = 380,000) | Potency, µM (titrated, usually from 45.6 µM), for the others: top-dose activation, hits mostly activators | P43220 | HEK293 GLP-1R CRE-luciferase, luminescence, 4-6 h; cells express a hypersensitive GLP-1R form; also: potency is read from the fitted curve at half-maximal effect; % of control where 0% means no effect
Target sequence (P43220 whole entry, looked up): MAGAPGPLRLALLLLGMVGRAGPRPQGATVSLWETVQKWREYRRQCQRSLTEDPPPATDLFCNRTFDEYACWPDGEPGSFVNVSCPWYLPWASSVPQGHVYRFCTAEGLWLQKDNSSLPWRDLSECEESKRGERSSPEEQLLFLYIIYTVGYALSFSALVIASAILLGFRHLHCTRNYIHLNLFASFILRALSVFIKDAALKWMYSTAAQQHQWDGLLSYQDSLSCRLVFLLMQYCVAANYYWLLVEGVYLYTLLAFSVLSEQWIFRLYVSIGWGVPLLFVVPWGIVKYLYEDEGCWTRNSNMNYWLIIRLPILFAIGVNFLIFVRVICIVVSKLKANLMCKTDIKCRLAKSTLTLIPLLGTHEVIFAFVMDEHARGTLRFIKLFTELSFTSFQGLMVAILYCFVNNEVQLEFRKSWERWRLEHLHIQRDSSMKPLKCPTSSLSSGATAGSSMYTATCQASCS
GLP1R cytotox = cytotoxic in the GLP-1 receptor inverse agonist counter-screen; HEK293 cAMP-luciferase reporter cells, luminescence, 24 h; Potency, µM (top dose mostly 38.3 µM), inactives show at the top dose activity change, negative = inhibition, usual class: inhibitors; actives 0.13% (n = 410,000);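 also: loss of luciferase light is scored as toxicity; potency is read from the fitted curve at half-maximal effect; % is scaled to controls: 0 for no effect and ±100 for the full control effect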
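1536-well qHTS counterscreen of the MLSMR; 200 cells/uL, 12 h pre-incubation, 23 nL cpd, 24 h at 37 deg C 5% CO2, luciferase detection reagent, 12 min RT, luminescence. Inhibition = undesired.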
PTHR1 ag = agonists of human PTHR1 parathyroid hormone receptor. HEK293 GP2 PTHR1 cells, GloSensor cAMP luminescence, 1 h. AID 743266. actives 0.075% (n = 410,000). Potency, µM (top dose mostly 115 µM), inactives show top-dose activation, usual class: activators. Q03431; also: potency is read from the fitted curve at half-maximal effect; nearly all actives have a fitted effect of over 55% in size
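HEK-293-derived GP2 cells expressing PTHR1 and a GloSensor cAMP reporter, 3,000/well, plated overnight, given luciferin plus IBMX (each 0.5 mM as added) for 1 h at 37 °C, then compound for 1 h at 37 °C. Luminescence was read after 15 min at room temperature.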
GLP1R inv ag = GLP-1 receptor (human) inverse agonism; P43220; HEK293 GLP-1R CRE-luciferase, luminescence, 24 h; GLP-1R form is constitutively active; Potency, µM (titrated, usually from 38.3 µM), for the others: at the top dose activity change, negative = inhibition, actives largely listed as inhibitors; actives 1.6% (n = 410,000); also: potency is read from the fitted curve at half-maximal effect; % is scaled to controls: 0 for no effect and ±100 for the full control effect; nearly all actives have a fitted effect of over 55% in size
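Constitutively active GLP-1R drives a cAMP-responsive luciferase in stably transfected HEK293 cells; test compounds are added after overnight (12 h) attachment and left 24 hr, and signal loss in luminescence marks inhibition.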
IDH1 R132H inh = blocks human mutant IDH1 R132H enzyme; O75874; IDH1-R132H enzyme, NADPH consumption, diaphorase/resazurin fluorescence; Potency, µM (titrated, usually from 76.6 µM), inactives show top-dose activity change, negative = inhibition, hits mostly inhibitors; actives 0.093% (n = 390,000); also: potency is read from the fitted curve at half-maximal effect; % is scaled to controls: 0 for no effect and ±100 for the full control effect; nearly all actives have a fitted effect of over 65% in size
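IDH1-R132H (0.5 ug/mL) preincubated 30 min with compound, then NADPH (0.016 mM) and alpha-KG (2 mM) added; 80 min at RT, pH 7.5. Remaining NADPH coupled via diaphorase/resazurin to fluorescence (540/590 nm); concentration-response curves normalized to no-enzyme control.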
An asterisk follows results filed as active; i = inactive; ? = inconclusive; . = no result shown; ! = not confirmed by another sample; [ ] = another dose, or the depositor's remark. A selection: hits, their analogues and other compounds. The true share with any hit is near 1.7%. Unless noted, calls follow the shape of the dose curve; as a rule, active = well fitted curve in the direction sought with a large enough effect; inconclusive = small, poorly fitted or top-dose-only effect, or another doubt; inactive = no such curve, though single readings can be large; an effect the other way counts as inactive or inconclusive.

SMILES	LDHA inh	GLP-1R agonist	GLP1R cytotox	PTHR1 ag	GLP1R inv ag	IDH1 R132H inh
Cc1ccc(C(C#N)c2ccc(C(=O)c3ccc(F)cc3)cc2)cc1 (stereo unspecified)	0	-3%	13%	-38%[57.5 µM]	11µM*	0%
C=CCN1C(=O)NC(c2ccc(OC)cc2)(C(F)(F)F)S/C1=C(\C#N)c1nnc(N2CCOCC2)n1-c1ccccc1 (stereo unspecified)	-3	2%	10µM*	-31%	?	-2%
CN(C)c1ccc(-c2c(-c3ccc4c(c3)OCO4)noc2-c2ccsc2)cn1	0	-6%	12%	i	-15%	-14%
Cn1c(Cl)cnc1C1CC(=O)c2cc(Cl)ccc2O1 (stereo unspecified)	-4	-4%	7.9µM*	5%	3.5µM*	2%
COc1c(C(CC(C)C)OC(C)=O)ccc2c1C(=O)OCc1cc(C)cc(O)c1O2 (stereo unspecified)	8	4%	-3%	-35%	10µM*	?
CN(Cc1ccccc1)S(=O)(=O)c1ccc(NC(=S)NC(=O)C2CCCCC2)cc1	-5	3%	5%	-60%	2.5µM*	5%
COc1cccc(NC(=O)C(NCC2CCCCC2)c2ccccc2)c1 (stereo unspecified)	?	8%	-7%	i	10µM*	-1%
Cc1ccc(C)c(N2CCN(C(=O)c3ccc4[nH]c(C)c(C)c4c3)CC2)c1	-2	.	-27%	i	7.9µM*	-17%
COC(=O)c1ccc2nc(-c3cccc(N)c3)cn2c1	1	-5%	-4%	-23%	5.6µM*	17%
Cc1cc(C)cc(NC(=O)CSc2nc(N)c(NC(=O)c3cccs3)c(=O)[nH]2)c1	-32*	4%	3%	7%	8%	-8%
CC1=CC(C)C(/C=N/NC(N)=S)C(C)C1 (stereo unspecified)	-5	.	.	.	.	.
CCN(Cc1ccccc1)C(=O)COc1ncnc2ccc(Br)cc12	11	.	.	.	.	.
O=C(Nc1ccc(F)cc1F)c1sccc1SCc1cccc(C(F)(F)F)c1	4	-5%	-3%	-20%	10µM*	6%
CC1=C/C(=N\N=C2\NC(=O)C(CC(=O)Nc3ccccc3F)S2)CC(C)(C)C1 (stereo unspecified)	-4	4%	11µM*	i	?	11%
CC(C)(C)C(=O)COC(=O)c1nn(-c2ccccc2)c(=O)c2ccccc12	8	.	.	.	.	.
CC(NC(=O)c1ccco1)c1nc(-c2ccc(C(C)(C)C)cc2)no1 (stereo unspecified)	-1	19%	-21%	-10%	10µM*	35%
O=C1c2cccc3cc([N+](=O)[O-])cc(c23)C(=O)N1CCN1CCCC1	23	-13%	34%	0%	4.5µM*	-7%
COc1cc(SC)ccc1C(=O)OC(C)C(=O)c1ccc(C)cc1 (stereo unspecified)	-1	.	.	.	.	.
O=C(O)c1ccc(OCc2ccc(C(=O)O)o2)cc1	-7	6%	-14%	i	20%	-5%
COc1cccc(NC(CNS(=O)(=O)c2ccc(Cl)cc2)c2ccccc2)c1 (stereo unspecified)	7	.	?	-94%	10µM*	.
CCCCOCCCNC(=O)c1ccc2nc(C)c(C)nc2c1	2	.	.	.	.	.
CC(c1ccccc1)N(CCC(c1ccccc1)C1CCOC(C)(C)C1)C(=O)c1ccco1 (stereo unspecified)	1	-39%	-11%	-8%	10µM*	?
O=C(Cc1coc2cc3c(cc12)CCC3)OCc1cccc([N+](=O)[O-])c1	4	.	.	.	.	.
CCOCCCNC(=O)c1cc(-c2ccncc2)nc2ccccc12	3	.	.	.	.	.
CC(=O)c1c(C)[nH]c(C(=O)Nc2cc(C)cc(C)c2)c1C	-6	-8%	7%	-9%[57.5 µM]	1%	9%
SMILES	LDHA inh	GLP-1R agonist	GLP1R cytotox	PTHR1 ag	GLP1R inv ag	IDH1 R132H inh
COc1cccc(-n2c(C)c(C)c3c2ncn2nc(-c4cccs4)nc32)c1	-36*	.	.	.	.	.
CN(CC/C=C1/c2ccccc2CSc2ccccc21)CCCO	-1	2%	?	i	5.6µM*	3%
CC(Sc1nc(C(F)(F)F)nc2ccccc12)C(=O)Nc1ccc(N(C)C)cc1 (stereo unspecified)	7	.	.	.	.	.
OCC1(Cc2cccc(C(F)(F)F)c2)CCN(Cc2cc3ccccc3o2)CC1	3	3%	?	-32%	?	10%
COc1ccc(C(C(=O)NC2CCCCC2)N(C(=O)CCl)c2cccc(Cl)c2)cc1 (stereo unspecified)	-2	-34%	-15%	-41%	2.8µM*	-4%
CCc1nnsc1C(=O)N(C)CCOc1ccccc1C	-6	.	.	.	.	.
O=C(NCCCNC(=O)c1cc2ccccc2[nH]1)c1cccc(F)c1	-4	.	.	.	.	.
Cc1c(-c2ccccc2)c(=O)oc2ccc(OC(=O)c3ccccc3)cc12	6	.	.	.	.	.
Cc1cc(C(=O)OCC(=O)c2cccc3ccccc23)c2ccccc2n1	-35*	.	.	.	.	.
O=C(NCc1ccccn1)c1ccc(Cl)cc1Cl	-10	-10%	2%	i	44%	5%
CSc1cccc(Nc2cc(C(=O)NCCCN(Cc3ccccc3)C(C)C)c3ccccc3n2)c1	-1	.	1%	i	?	-9%
Cc1nc(-c2ccc(C)c(N3CCN(C(=O)Nc4cccc(Cl)c4C)CC3)c2)no1	-1	-4%	0%	-92%	4.5µM*	5%
CCN1C(=O)[C@H]2[C@@H](c3ccc(-c4cccc(Cl)c4)c(OC)c3)N[C@@](CC(C)C)(C(=O)OC)[C@H]2C1=O	0	-6%	-2%	-1%	7.9µM*	-3%
Cc1cccc(Oc2coc3cc(OCC(=O)OCCC(C)C)ccc3c2=O)c1	0	.	.	.	.	.
CCOC(=O)C1(CC2CCCCO2)CCN(Cc2nccn2-c2cccc(C)c2)CC1 (stereo unspecified)	-1	17%	-29%	i	10µM*	-1%
O=C(CSc1ccccc1)N(c1ccc(Br)cc1)c1nccs1	0	13%	-1%	0%	11µM*	8%
CCCCOC1CC(c2ccc(OCc3ccc(OC)cc3)c(OC)c2)N(C)O1 (stereo unspecified)	4	11%	-17%	-33%	10µM*	7%
COc1ccc(NC(=O)CCSc2nc(-c3ccco3)cc(C(F)(F)F)n2)cc1OC	10	.	0%	i	-17%	0%

Source: PubChem BioAssay
